Source: PubChem BioAssay (NCATS)
Unmarked numbers belong to inactive results. Inconclusive results are not listed. A call without a number means that no potency is given here. The source made the active and inactive calls. Unless noted, calls come from the whole dose curve; as a rule, active = well fitted curve in the direction sought with a large enough effect; inconclusive = small, poorly fitted or top-dose-only effect, or another doubt; inactive = no such curve, though single readings can be large; an effect the other way counts as inactive or inconclusive.

Tests used:
[1] = molecular target: T1, Hexokinase-4 (Homo sapiens) + Glucokinase regulatory protein (Homo sapiens) (UniProt P35557+Q14397); experiment: qHTS assay for inhibitors of recombinant human GCK-GKRP interaction: Diaphorase-coupled assay (AID 743205)
T1 sequence (P35557 whole entry, looked up): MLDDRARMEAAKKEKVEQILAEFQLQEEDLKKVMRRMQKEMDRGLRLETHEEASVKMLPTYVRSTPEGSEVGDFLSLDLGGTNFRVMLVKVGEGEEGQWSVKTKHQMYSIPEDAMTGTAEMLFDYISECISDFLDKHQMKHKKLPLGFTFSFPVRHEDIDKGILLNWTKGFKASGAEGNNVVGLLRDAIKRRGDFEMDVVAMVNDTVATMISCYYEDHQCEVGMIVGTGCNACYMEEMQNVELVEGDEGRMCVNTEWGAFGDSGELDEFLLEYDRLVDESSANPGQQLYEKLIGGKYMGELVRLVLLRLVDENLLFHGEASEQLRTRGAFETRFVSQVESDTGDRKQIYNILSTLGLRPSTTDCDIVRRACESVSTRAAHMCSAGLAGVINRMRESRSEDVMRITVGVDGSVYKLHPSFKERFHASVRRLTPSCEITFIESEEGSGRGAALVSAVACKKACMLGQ
T1 sequence (Q14397 whole entry, looked up): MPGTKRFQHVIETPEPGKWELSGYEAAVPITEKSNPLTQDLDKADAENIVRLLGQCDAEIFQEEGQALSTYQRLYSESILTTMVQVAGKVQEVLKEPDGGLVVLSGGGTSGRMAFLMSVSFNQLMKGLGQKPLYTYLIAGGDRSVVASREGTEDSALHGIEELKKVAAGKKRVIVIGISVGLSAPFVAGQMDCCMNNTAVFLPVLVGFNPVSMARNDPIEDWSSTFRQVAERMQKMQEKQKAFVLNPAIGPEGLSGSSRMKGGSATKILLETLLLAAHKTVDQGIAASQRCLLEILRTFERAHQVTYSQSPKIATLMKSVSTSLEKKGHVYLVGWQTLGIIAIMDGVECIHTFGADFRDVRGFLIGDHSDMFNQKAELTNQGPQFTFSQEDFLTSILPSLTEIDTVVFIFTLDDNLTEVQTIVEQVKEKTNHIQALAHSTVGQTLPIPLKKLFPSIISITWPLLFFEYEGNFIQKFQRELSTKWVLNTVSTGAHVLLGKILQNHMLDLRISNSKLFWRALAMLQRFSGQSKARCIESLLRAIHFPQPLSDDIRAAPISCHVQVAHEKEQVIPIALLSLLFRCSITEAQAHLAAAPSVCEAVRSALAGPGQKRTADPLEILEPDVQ
Outline: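 GST-GCK (10 nM) with FLAG-GKRP (10 nM), 5 mM glucose and 0.4 mM ATP in pH 7.6 Hepes; compounds preincubated 20 min with substrate. G6PDH/diaphorase coupling converts resazurin to resorufin, read kinetically (ex 525/em 590 nm) for 30 min.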

[2] = molecular target: T1, Hexokinase-4 (Homo sapiens) + Glucokinase regulatory protein (Homo sapiens); experiment: qHTS assay for inhibitors of recombinant human GCK-GKRP interaction: ADP-Glo assay (AID 743206)
Outline: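 Pin-transferred compounds meet a 15 nM GST-GCK/15 nM FLAG-GKRP/2 uM S6P mix (dispense concentrations). ATP is then added to 0.4 mM final with 5 mM glucose, and the reaction runs 60 min at room temperature. ADP is quantified luminescently.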

[3] = qHTS Assay for Identifying Gametocytocidal Compounds (AID 743244);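 note: actives lower the fluorescent signal which means gametocytes are killed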; details: P. falciparum 3D7 stage III-V gametocytes, alamarBlue, 72 h; max response: active compounds read low
Outline: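 In this qHTS viability screen, late-stage 3D7 gametocytes are incubated with compound for 72 h, then with alamarBlue for 24 h; reduced resorufin fluorescence marks killing.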

[4] = qHTS assay for measurement of the activity of small molecule inhibitors on Zika virus induced Caspase-3 activity in human iPSC derived neural progenitor cells (hNPCs) (AID 1224857); note: nearly all actives have a fitted effect of over 65% in size
Outline: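 In medium with heparin 2 ug/ml and cyclopamine 2 uM, hNPCs (350 cells/well) received compound for one hour and then Zika virus at 2 FFU/cell; caspase activity was measured by Caspase-Glo 3/7 luminescence 6 h post-infection.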

[5] = qHTS assay for measurement of the activity of small molecule inhibitors on Zika virus induced Caspase-3 activity in human astrocytoma cells (AID 1224859)
Outline: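 A cell-based luminescent caspase-3/7 assay used SNB-19 cells infected with ZIKV (2 FFU/cell) for 6 h following 1 h compound pretreatment.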

[6] = Natriuretic polypeptide receptor (hNpr1) antagonism - Pilot counterscreen GloSensor control cell line (AID 1347045; calls by dose curve; note: series mostly up to about 38 µM)
Outline: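 HEK293 cGMP-sensor cells; 2% GloSensor reagent 2 h RT; LOPAC compounds in 1:5 titrations 30-50 min; 50 uM SNP 20 min; luminescence pre-read and post-read.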

[7] = molecular target: Atrial natriuretic peptide receptor 1 (Homo sapiens) (UniProt P16066); experiment: Natriuretic polypeptide receptor (hNpr1) antagonism - Pilot screen (AID 1347049; calls by dose curve;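 note: HEK293 cells with hNpr1 and GloSensor cGMP luciferase stimulated by 0.1 nM hNppA; agonist-evoked cGMP luminescence read 20 min after hNppA addition; series mostly up to about 58 µM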)
Atrial natriuretic peptide receptor 1 (Homo sapiens), sequence (P16066 whole entry, looked up): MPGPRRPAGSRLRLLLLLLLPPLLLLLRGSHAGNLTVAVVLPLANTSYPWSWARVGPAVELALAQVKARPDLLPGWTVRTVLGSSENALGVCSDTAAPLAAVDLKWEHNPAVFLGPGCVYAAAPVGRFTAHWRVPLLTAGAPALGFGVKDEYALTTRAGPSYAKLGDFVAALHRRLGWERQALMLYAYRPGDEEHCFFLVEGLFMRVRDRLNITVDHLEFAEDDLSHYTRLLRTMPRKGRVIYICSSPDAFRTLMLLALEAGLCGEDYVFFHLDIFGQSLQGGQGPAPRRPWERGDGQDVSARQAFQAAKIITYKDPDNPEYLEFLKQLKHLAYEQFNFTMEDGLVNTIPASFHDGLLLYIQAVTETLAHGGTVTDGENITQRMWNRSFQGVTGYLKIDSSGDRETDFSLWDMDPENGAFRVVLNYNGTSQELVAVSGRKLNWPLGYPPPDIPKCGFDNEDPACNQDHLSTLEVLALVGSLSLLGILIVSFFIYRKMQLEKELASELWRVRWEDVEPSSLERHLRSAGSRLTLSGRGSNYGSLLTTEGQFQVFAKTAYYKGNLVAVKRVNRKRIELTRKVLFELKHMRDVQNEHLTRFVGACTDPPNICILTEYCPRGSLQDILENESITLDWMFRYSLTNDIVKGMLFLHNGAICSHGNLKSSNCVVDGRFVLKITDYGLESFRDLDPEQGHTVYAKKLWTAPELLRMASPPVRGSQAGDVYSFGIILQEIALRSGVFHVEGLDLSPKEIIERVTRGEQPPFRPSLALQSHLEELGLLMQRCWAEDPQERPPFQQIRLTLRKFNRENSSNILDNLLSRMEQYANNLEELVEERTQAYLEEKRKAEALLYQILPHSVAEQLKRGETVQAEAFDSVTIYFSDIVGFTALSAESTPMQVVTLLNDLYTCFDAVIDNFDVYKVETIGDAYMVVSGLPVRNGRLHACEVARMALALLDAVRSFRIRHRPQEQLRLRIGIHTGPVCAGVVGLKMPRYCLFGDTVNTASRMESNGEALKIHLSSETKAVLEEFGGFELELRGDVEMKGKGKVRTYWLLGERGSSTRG
Outline: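 Receptor antagonism read as cGMP-dependent luminescence in hNpr1/pGS-40F HEK293 cells: pre-read after 30 min compound exposure, post-read 20 min after hNppA agonist at 0.1 nM final, all at room temperature, protected from light; A-71915 titration as control.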

[8] = molecular target: Atrial natriuretic peptide receptor 2 (Homo sapiens) (UniProt P20594); experiment: Natriuretic polypeptide receptor (hNpr2) antagonism - Pilot subtype selectivity assay (AID 1347050; calls by dose curve)
Atrial natriuretic peptide receptor 2 (Homo sapiens), sequence (P20594 whole entry, looked up): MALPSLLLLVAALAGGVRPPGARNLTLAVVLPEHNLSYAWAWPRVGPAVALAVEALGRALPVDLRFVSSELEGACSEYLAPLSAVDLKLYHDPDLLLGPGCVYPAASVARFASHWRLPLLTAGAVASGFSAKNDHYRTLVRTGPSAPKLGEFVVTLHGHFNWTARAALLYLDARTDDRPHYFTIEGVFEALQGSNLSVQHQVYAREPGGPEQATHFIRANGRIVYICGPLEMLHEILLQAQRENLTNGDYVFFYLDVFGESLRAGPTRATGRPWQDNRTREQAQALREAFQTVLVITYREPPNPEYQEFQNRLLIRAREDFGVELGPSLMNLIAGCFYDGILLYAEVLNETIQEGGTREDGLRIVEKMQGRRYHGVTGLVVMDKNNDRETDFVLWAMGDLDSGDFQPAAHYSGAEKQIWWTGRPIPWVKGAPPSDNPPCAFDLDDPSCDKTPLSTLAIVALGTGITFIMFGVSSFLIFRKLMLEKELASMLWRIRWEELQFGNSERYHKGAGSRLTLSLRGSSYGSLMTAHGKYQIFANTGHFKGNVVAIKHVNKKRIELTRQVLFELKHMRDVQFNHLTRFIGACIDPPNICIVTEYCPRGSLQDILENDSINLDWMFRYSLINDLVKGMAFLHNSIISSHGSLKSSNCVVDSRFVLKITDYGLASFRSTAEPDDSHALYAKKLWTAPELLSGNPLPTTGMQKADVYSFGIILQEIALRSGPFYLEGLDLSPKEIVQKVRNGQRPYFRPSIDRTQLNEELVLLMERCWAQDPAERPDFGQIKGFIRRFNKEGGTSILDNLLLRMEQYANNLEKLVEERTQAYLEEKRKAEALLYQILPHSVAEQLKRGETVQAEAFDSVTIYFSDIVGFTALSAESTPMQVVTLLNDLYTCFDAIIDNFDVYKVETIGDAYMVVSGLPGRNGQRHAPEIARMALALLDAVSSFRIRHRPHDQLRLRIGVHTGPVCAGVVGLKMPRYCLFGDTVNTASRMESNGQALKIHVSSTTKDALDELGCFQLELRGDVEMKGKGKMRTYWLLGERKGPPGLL
Outline: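 Antagonist mode: compounds (LOPAC1280, seven 1:5 dilutions) added 30 min before 1 nM hNppC stimulation of hNpr2-HEK293 cGMP-sensor cells; luminescence read before and 20 min after agonist at ambient temperature.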

[9] = molecular target: T1, Hexokinase-4 (Homo sapiens) + Glucokinase regulatory protein (Homo sapiens); experiment: qHTS assay for inhibitors of recombinant human GCK-GKRP interaction: HTRF assay (AID 743207)
Outline: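 GST-GCK and FLAG-GKRP (5 nM each) were combined with 2 uM S6P in pH 7.1 Hepes/MgCl2/KCl/DTT buffer, then compound and anti-FLAG XL665/anti-GST K antibodies were added. After 60 min at room temperature, HTRF 665/615 nm emission was read.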

[10] = qHTS assay for cell viability of HEK293 cells (AID 743288); details: ATP luminescence (CellTiter-Glo), 18 h; max response: active compounds read low; note: nearly all actives have a fitted effect of over 50% in size
Outline: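 After 18 h compound exposure at 37 C, parental HEK293 cells (2,000/well) are lysed with CellTiter-Glo and luminescence is read following 30 min at room temperature.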

[11] = qHTS assay for cell viability of the p53RE-bla HCT-116 cell line (AID 743292); note: nearly all actives have a fitted effect of over 55% in size; note: potency is the fitted concentration of half-maximal effect
Outline: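 Compound-exposed HCT-116 (p53RE-bla) cells, 4,000 per well, were kept 16 h at 37 C following a 5 h preincubation. Cell number was estimated from total ATP by CellTiter-Glo luminescence read after 30 min at room temperature.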

Row | Compound | Potency [1] | Potency [2] | max response [3] | Potency [4] | Potency [5] | Potency [6] | Potency [7] | Potency [8] | Potency [9] | max response [10] | Potency [11]
1 | O=c1cc(-c2ccccc2)[nH]c2nc(Cl)ccc12 | inactive | inactive | -6.09% | inactive | inactive | inactive | inactive | inactive |  |  | 
2 | Nc1nc2c(nc(Br)n2C2OC3COP(=O)(O)O[C@@H]3C2O)c(=O)[nH]1 (stereo partly specified) | inactive |  | 9.58% | inactive | inactive | inactive | inactive | inactive | inactive |  | 
3 | O=S(=O)(c1cccc2c(Cl)cccc12)N1CCCNCC1 | inactive |  |  | inactive | inactive | inactive | inactive | inactive | inactive |  | 
4 | NC(=Nc1ccccc1)NC(=O)c1nc(Cl)c(N)nc1N | inactive | inactive | 12.9% | inactive | inactive | inactive | inactive | inactive | inactive |  | 
5 | NC1(C(=O)O)CCCCC1 | inactive | inactive | 26.2% | inactive | inactive | inactive | inactive | inactive | inactive |  | 
6 | N[C@@H](CCCC(=O)O)C(=O)O | inactive | inactive | 28.3% | inactive | inactive | inactive | inactive | inactive | inactive |  | 
7 | C[C@H]1CC2C3CCC4=CC(=O)C=C[C@]4(C)[C@@]3(Cl)[C@@H](O)C[C@]2(C)[C@@]1(O)C(=O)CO (stereo partly specified) | inactive |  | -6.5% | inactive | inactive | inactive | inactive | inactive | inactive |  | 
8 | Cc1nc(N=Nc2cc(S(=O)(=O)O)c3cc([N+](=O)[O-])cc(S(=O)(=O)O)c3c2)c(COP(=O)(O)O)c(C=O)c1O | inactive | inactive | -2.01% | inactive | inactive | inactive | inactive | inactive |  |  | 
9 | O=c1[nH]c(=S)[nH]c(-c2ccccc2)c1Cc1c(O)ccc2ccccc12 | inactive |  | 1.54% | inactive | inactive | inactive | inactive | inactive | inactive |  | 
10 | Cn1cc(C(=O)OCC2CCN(CCNS(C)(=O)=O)CC2)c2ccccc21 |  | inactive | 28.9% | inactive | inactive | inactive | inactive | inactive | inactive |  | 
11 | CCC1(O)CC2CN(CCc3c([nH]c4ccccc34)[C@@](C(=O)OC)(c3cc4c(cc3OC)N(C=O)C3[C@]45CCN4CC=C[C@@](CC)([C@@H](OC(C)=O)[C@]3(O)C(=O)OC)[C@H]45)C2)C1 (stereo partly specified) | inactive | inactive |  | inactive | inactive | inactive | inactive |  | inactive |  | 
12 | CCCC[C@@]1(C2CCCC2)Cc2cc(OCC(=O)O)c(Cl)c(Cl)c2C1=O |  | inactive | 8.17% | inactive | inactive | inactive | inactive | inactive | inactive |  | 
13 | NC1C=CC=C(C(=O)O)C1 (stereo unspecified) | inactive |  | -5.22% | inactive | inactive | inactive | inactive | inactive | inactive |  | 
14 | CCCc1c(-c2ccc(O)cc2)nn(-c2ccc(O)cc2)c1-c1ccc(O)cc1 | inactive |  | 23.6% | inactive | inactive | inactive | inactive | inactive | inactive | -10.3% | 70.8 µM (active)
15 | C=C(C)C1CC=C(C(=O)O)CC1 (stereo unspecified) |  | inactive | 19.6% | inactive | inactive | inactive | inactive | inactive | inactive |  | 
16 | O=[N+]([O-])c1cccc2c(Br)[nH]nc12 | inactive |  | -25.7% | inactive | inactive | inactive | inactive | inactive | inactive |  | 
17 | CC1=C(/C=C/C(C)=C/C=C/C(C)=C\C(=O)O)C(C)(C)CCC1 | inactive |  | 17.8% | inactive | inactive | inactive | inactive | inactive | inactive | 0.628% | inactive
18 | O=C(c1ccc2c(c1)OCCO2)N1CCCCC1 |  | inactive | 22.1% | inactive | inactive | inactive | inactive | inactive | inactive |  | 
19 | Cc1ccccc1/C=C/C1=NCCN1 |  | inactive |  | inactive | inactive | inactive | inactive | inactive | inactive |  | 
20 | O=C(O)/C=C/c1ccc(O)c(O)c1 |  | inactive | 8.93% | inactive | inactive | inactive | inactive | inactive | inactive |  | 
21 | CCN(c1nc(N)c(C(=O)N=C(N)N)nc1Cl)C(C)C | inactive | inactive |  | inactive | inactive | inactive | inactive |  | inactive |  | 
22 | CC[N+](CC)(CC)CC(=O)Nc1c(C)cccc1C |  | inactive | 14.2% | inactive | inactive | inactive | inactive | inactive | inactive |  | 
23 | CCN(CC)CCOC(=O)c1cc(Cl)c(N)cc1OC |  |  | 40.4% | inactive | inactive | inactive | inactive | inactive | inactive |  | 
24 | O=c1cc(O)cc(/C=C/c2ccc(O)c(O)c2)o1 | inactive | inactive |  | inactive | inactive | inactive | inactive |  | inactive |  | 
25 | CC(N)=O |  | inactive | 12.7% | inactive | inactive | inactive | inactive | inactive | inactive |  | 
